# Results taken from PubChem BioAssay (Tox21).
# Values joined by “and” are separate entries in the source; they are usually repeats but may differ in a detail not shown here. Equal entries are not always repeated. Records with an inconclusive call do not appear. Unmarked numbers belong to inactive results. Active and inactive are the calls of the source. The call rests on the fitted dose curve; in most records, active means well fitted cell-killing curve with a large enough effect in the repeat runs; inconclusive means weak or mixed curves, or effect the other way; inactive means flat fitted curve, though single readings scatter.
# Test: qHTS RealTime-Glo MT Cell Viability Assay in HEK293 cells - 32 hour (AID 1224868); further: nearly all actives have a fitted effect of over 50% in size; on activity change, negative = cytotoxic: top concentration of the series differs between compounds
# Settings: RealTime-Glo luminescence; series mostly up to 76.8 µM; activity change, negative = cytotoxic: at the top concentration
# Description: National Center for Advancing Translational Sciences [NCATS]
# NIH Chemical Genomics Center [NCGC]
# U.S. Environmental Protection Agency [EPA]
# National Institutes of Environmental Health Sciences [NIEHS]
# National Toxicology Program [NTP]
# U.S. Food and Drug Administration [FDA]
# Measure of cell viability is critical in the cell-base assay. Analysis of cell viability is necessary for the characterization of cell responses to cytotoxic drugs and environmental stress. A RealTime-Glo MT Cell Viability Assay to monitor cell viability in real time of continues cell culture during 40 hours of compound treatment was used to screen Tox21 10K library compounds in Hek293 cells. The RealTime-Glo MT Cell Viability Assay is a nonlytic, homogeneous, bioluminescent method to measure cell viability in real time using a simple, plate-based method. The assay involves adding NanoLuc luciferase and a cell-permeant prosubstrate to cells in culture. Viable cells reduce the proprietary prosubstrate to generate a substrate for NanoLuc luciferase. This substrate diffuses from cells into the surrounding culture medium, where it is rapidly used by the NanoLuc Enzyme to produce a luminescent signal. The signal correlates with the number of viable cells, making the assay well suited for cytotoxicity studies.
# Tox21 Assay Protocol Summary:
# The mixture of Hek293 cell suspension and reagents were dispensed at 600cells/6 ul/well in 1536-well tissue culture treated black solid bottom plates using a Multidrop dispenser. After the assay plates were incubated at a 37 C/5% CO2 incubator for 5 hours, 23 nL of compounds dissolved in DMSO, positive and negative controls was transferred to the assay plate by a pintool work station. The plates were incubated at 37 C for 40 hours. The luminescence intensity were measured at 0h, 8h, 16h, 24h, 32h and 40h time points using ViewLux plate reader during compound treatment.
# On the % scale 0 is the no-effect control and ±100 the full control effect; potency means the concentration at half of the fitted maximal effect.
SMILES,Potency,"activity change, negative = cytotoxic"
CCCCCCCCCCCCCCn1cc[n+](C)c1,8.72 µM (active) and 4.32 µM (active),–
CC(C)C(Nc1ccc(C(F)(F)F)cc1Cl)C(=O)OC(C#N)c1cccc(Oc2ccccc2)c1 (stereo not given),–,-22.7%
CC(=O)O.CC(=O)O.CC(=O)O.CC(=O)O.CC(=O)O.CC(=O)O.CC(=O)O.O.O.[Cr].[Cr].[Cr],–,2.79%
CCCCN(CCCC)C(=S)[S-].CCCCN(CCCC)C(=S)[S-].[Ni+2],–,-20.7% [at 35.3 µM]
CC(Cc1ccccc1)N(C)Cc1ccco1 (stereo not given),–,1.6% [at 35.3 µM]
Cc1c([N+](=O)[O-])cc2c(c1[N+](=O)[O-])C(C)(C)CC2(C)C,–,12.6%
O=Cc1ccccc1,–,19.8%
Clc1ccc(C2(Cn3cncn3)OCCO2)c(Cl)c1,–,-27.6%
N#Cc1c2ccccc2cc2ccccc12,–,-10.8%
O=C(Nc1ccc(F)cc1F)c1cccnc1Oc1cccc(C(F)(F)F)c1,–,4.91%
Fc1ccc(C(OCCN2CCN(CCCc3ccccc3)CC2)c2ccc(F)cc2)cc1,9.52 µM (active),–
CC(=O)[O-].CC(=O)[O-].O.O.[Zn+2],–,-0.749%
CCOP(=O)(OCC)Oc1nc(Cl)c(Cl)cc1Cl,–,-7.42%
CCCCn1cc[n+](C)c1.[Cl][Fe-]([Cl])([Cl])[Cl],–,-1.42%
COc1nc(C)nc(NC(=O)NS(=O)(=O)c2ccccc2Cl)n1,–,6.78%
CC(=O)[O][Sn]([c]1ccccc1)([c]1ccccc1)[c]1ccccc1,0.0389 µM (active),–
Oc1cc(Cl)c(Cl)c(Cl)c1Cl,47.8 µM (active),–
COP(=O)(OC)O/C(=C\Cl)c1cc(Cl)c(Cl)cc1Cl,–,-1.69%
CSC(=O)c1c(C(F)F)nc(C(F)(F)F)c(C(=O)SC)c1CC(C)C,–,-23.1%
O=[N+]([O-])C(Br)Br,55 µM (active),–

SMILES,Potency,"activity change, negative = cytotoxic"
O=C(N[C@H]1N=C(c2ccccc2F)c2cccc3c2N(CC3)C1=O)c1cc2ccccc2[nH]1,–,0.834% [at 35.3 µM]
O.O.O.O.O.O.O=S(=O)([O-])[O-].[Ni+2],–,-25.6% [at 35.3 µM]
CCCCON=O,–,5.55%
COCCC#N,–,7.39%
O=[N+]([O-])c1cccc2cccc([N+](=O)[O-])c12,–,-10%
CCCCC(CC)COC(=O)c1ccccc1C(=O)OCC(CC)CCCC (stereo not given),–,-1.89%
CCCCCON=O,–,-6.58%
O=C(CCCCl)c1ccc(F)cc1,–,0.0629% [at 35.3 µM]
CC(C)N(C(=O)SC/C(Cl)=C/Cl)C(C)C,–,-23.9%
CO/N=C(\C(=O)OC)c1ccccc1CO/N=C(\C)c1cccc(C(F)(F)F)c1,12.3 µM (active),–
O=S1(=O)OCC2C(CO1)C1(Cl)C(Cl)=C(Cl)C2(Cl)C1(Cl)Cl (stereo not given),21.9 µM (active),–
CN=C=O,–,5.52%
Cc1ccc(C)c2ccccc12,–,-14.5%
CC(C)[C@@H](Nc1ccc(C(F)(F)F)cc1Cl)C(=O)OC(C#N)c1cccc(Oc2ccccc2)c1 (stereo not given in full),–,-16%
CN(C)c1ccc(N)cc1,24 µM (active),–
ClC1(Cl)C2(Cl)C3(Cl)C4(Cl)C(Cl)(Cl)C5(Cl)C3(Cl)C1(Cl)C5(Cl)C24Cl (stereo not given),–,-9.92%
CC1CN1 (stereo not given),–,5.39%
Cc1cc2c3c(c1)C(c1ccccc1)=N[C@@H](NC(=O)c1ccncc1)C(=O)N3CC2,–,-4.07%
CCC[CH2][Sn]([CH2]CCC)([CH2]CCC)[O][Sn]([CH2]CCC)([CH2]CCC)[CH2]CCC,0.17 µM (active),–
Clc1ccc(C(Cl)(Cl)Cl)cc1Cl,33.9 µM (active),–
